MARV entry inh: inhibitors of Marburg virus binding or cell entry. Marburg virus pseudotyped entry inhibition, cell reporter. Potency, µM (series often up to 37.8 µM), inactives show top-dose activity change, negative = inhibition, actives largely listed as inhibitors. 300,000 tested, 1.8% active; calls by dose curve; tested in HEK293 cells; also: potency is read from the fitted curve at half-maximal effect
Giardia FBPA inh: inhibitors of Giardia lamblia fructose-1,6-bisphosphate aldolase. Potency, µM (doses to about 59.6 µM), without a hit: at the top dose activity, negative = inhibition, most hits filed as inhibitors. 290,000 tested, 0.71% active. AID 2451. A8B2U2. purified Giardia FBPA; also: potency is read from the fitted curve at half-maximal effect; nearly all actives have a fitted effect of over 55% in size
Target sequence (A8B2U2 whole entry, looked up): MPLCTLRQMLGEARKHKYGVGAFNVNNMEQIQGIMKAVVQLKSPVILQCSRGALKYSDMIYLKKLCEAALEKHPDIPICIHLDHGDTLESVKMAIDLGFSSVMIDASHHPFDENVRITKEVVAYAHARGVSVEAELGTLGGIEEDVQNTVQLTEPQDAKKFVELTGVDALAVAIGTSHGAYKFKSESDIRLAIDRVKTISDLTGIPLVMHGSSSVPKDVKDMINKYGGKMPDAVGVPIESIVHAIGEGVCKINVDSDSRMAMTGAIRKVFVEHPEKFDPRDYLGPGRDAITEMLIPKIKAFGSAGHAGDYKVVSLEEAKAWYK
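Giardia FBPA (40 nM reagent) was preincubated 10 min at RT with compound (up to 57.5 uM final), then substrate plus GAPDH/TPI/NAD/arsenate coupling system with diaphorase/resazurin was added; resorufin fluorescence (525/598 nm) was read after 20 min.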
LASV entry inh: Lassa virus entry inhibition; Lassa virus pseudotype entry inhibition, cell reporter; Potency, µM (highest dose often 37.9 µM), for the others: top-dose activity change, negative = inhibition, most hits filed as inhibitors; 300,000 tested, 1.2% active; AID 540256; calls by dose curve; tested in HEK293 cells; also: potency is read from the fitted curve at half-maximal effect; nearly all actives have a fitted effect of over 50% in size
FMDV antiviral: foot and mouth disease virus antiviral activity; 410,000 tested, 1.2% active; Potency, µM (top dose mostly 57.9 µM), without a hit: top-dose activity change, negative = inhibition, most hits filed as inhibitors; AID 1159524; FMDV antiviral cell-based qHTS; calls by dose curve; tested in HEK293T cells; also: read-out not given here; potency is read from the fitted curve at half-maximal effect; nearly all actives have a fitted effect of over 45% in size
HCMV inh: blocks human cytomegalovirus replication; activity change, negative = inhibition, % at 57.5 µM; HFF cells, HCMV-luciferase reporter, 72 h; hits give low values; 410,000 tested, 4.5% active; AID 1259415; in the data active = activity change below about -60%; inconclusive = no clear call, values can overlap the other calls; inactive = above about -39%
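Two compound doses tested in HFFs infected with HCMV-luciferase, MOI 1 PFU/cell, 72 h at 37C. Lysate luminescence read with OneGlo; data normalized against buffer-only and 10uM Salinomycin inhibitor controls.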
HCV inhibitor: inhibitors of hepatitis C virus infection. 340,000 tested, 3.4% active. Huh7.5.1 HCVcc-Cre infection, luciferase reporter, 44 h. Potency, µM (series often up to 41.8 µM), for inactives: at the highest dose activity change, negative = inhibition, hits mostly inhibitors; also: potency is read from the fitted curve at half-maximal effect
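Infectious HCVcc-Cre (~0.5 moi) was added to cells just after compound, with cells seeded 4 h earlier at 1,000 per well. Luciferase activity after 44 h culture reported infection; substrate was incubated 15 min at room temperature before reading.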
An asterisk follows results filed as active; ? = inconclusive; nt = no result shown; ! = not confirmed by another sample; [ ] = dose if it differs, or a comment. Most compounds without a hit are left out; they make up all but 8.3% or so of the library. Unless noted, calls follow the shape of the dose curve; as a rule, active = well fitted curve in the direction sought with a large enough effect; inconclusive = small, poorly fitted or top-dose-only effect, or another doubt; inactive = no such curve, though single readings can be large; an effect the other way counts as inactive or inconclusive. % is scaled to controls: 0 for no effect and ±100 for the full control effect.

SMILES	MARV entry inh	Giardia FBPA inh	LASV entry inh	FMDV antiviral	HCMV inh	HCV inhibitor
O=C(NCCN1CCN(c2cccc(Cl)c2)CC1)c1ccc(CSc2nc3ccncc3[nH]2)cc1	?	0.3%	?	-21.7%	-79.4*	?
CCOc1ccccc1NC(=O)C1CCN(S(=O)(=O)Cc2ccccc2)CC1	?	nt	-19.3%[46.1 µM]	-9.2%	-9.9	nt
COc1ccc(C2=C(N3CCN(c4cccc(C)c4C)CC3)c3ccccc3C2=O)cc1	-21.1%[46.1 µM]	nt	-9.0%[46.1 µM]	-21.5%	37.1	nt
O=C(CSc1nccc(=O)[nH]1)Nc1cc(C(F)(F)F)ccc1N1CCOCC1	10.5%	nt	2.5%	-0.5%	-9.1	18.2%
Cc1cc(C)cc(N(CCC(=O)O)S(=O)(=O)c2ccc(Cl)cc2)c1	-5.0%	3.9%	7.3%	-3.8%	-69.2*	3.2%
O=[N+]([O-])c1cccc(/C=N/Nc2cc(Cl)nc(-c3ccccc3)n2)c1	-2.8%[46.1 µM]	3.5%	10µM*	?	-14.2	?
O=S(=O)(c1ccc(Cl)cc1)c1cnc(-c2cccnc2)nc1-c1ccccc1	-16.7%	2.9%	-4.6%	-15.6%	4.1	-5.1%
Cc1ccc(C(=O)NNC(=O)CSc2n[nH]c(-c3cccnc3)n2)cc1	3.8%[46.1 µM]	-26.5%	1.7%	-10.2%	-103.5*	-5.8%
COc1ccc(-n2nc([N+](=O)[O-])c(=NCCc3ccc(C)cc3)n2O)cc1	28.9%[46.1 µM]	-5.6%	-11.4%[46.1 µM]	-18.7%	0.0	0.3%
CSc1ccccc1NC(=O)C1(C)CCN1C(=O)Cc1ccc(-c2ccccc2)cc1 (centres undefined)	nt	nt	nt	?	-62.1*	nt
Cc1ccc2c(c1)Oc1ccc(NC(=O)CCl)cc1C(=O)N2	?	3.5%	?	14.1µM*	-88.5*	?
O=C(Nc1ccc2nc(-c3ccccc3)oc2c1)c1ccco1	-31.3%[46.1 µM]	-3.1%	12.3%	-20.4%	-11.2	10µM*
N#CC(c1ccc(Cl)cc1)c1ccc2c(C(F)(F)F)cc(C(F)(F)F)nc2n1 (centres undefined)	3.16µM*	-13.8%	2.82µM*	?	-106.5*	?
O=C(C1CCCCC1)N1C[C@H](O)[C@H](n2cc(C3CC3)nn2)C[C@@H]1c1ccc(Cl)cc1	nt	nt	-14.9%[46.1 µM]	nt	nt	nt
COc1ccc(Cn2c(NCC(C)C)nc3c2c(=O)n(C)c(=O)n3C)cc1	8.2%[46.1 µM]	nt	-1.0%[46.1 µM]	-22.2%	-0.8	nt
CCCn1c(=N)n(CC(=O)c2ccc(OCC(=O)OC)cc2)c2ccccc21	nt	nt	nt	-19.6%	-95.5*	?
Cc1nn(Cc2ccccc2)c(Cl)c1C(=O)OC(C)C(=O)Nc1ccc(F)cc1Cl (centres undefined)	12.6µM*	4.6%	3.16µM*	0.0%	-64.6*	?
CN(C(=O)CSc1nncn2c1cc1occc12)c1ccccc1	nt	nt	6.0%[46.1 µM]	-20.9%	-97.7*	nt
CCOC(=O)[C@H]1[C@H]2COc3ccc(Cl)cc3[C@@H]2N2C(=O)c3ccccc3NC(=O)[C@@]12C	nt	nt	nt	?	-69.6*	-12.2%
COc1ccccc1CNc1ncc(-c2ccccc2)n1C	nt	?	nt	-9.5%	36.8	-2.8%
CSCC[C@H](NC(=O)[C@H](CC(C)C)NC(=O)CCNC(=O)[C@@H](NC(=O)[C@H](Cc1ccccc1)NC(=O)[C@H](CO)NC(=O)[C@@H](N)CC(=O)O)C(C)C)C(N)=O	nt	0.0%	nt	nt	nt	nt
Cc1cc(C(=O)O/N=C(\N)c2ccc(C(C)(C)C)cc2)no1	nt	-1.0%	nt	27.3%	-69.4*	-26.3%
COc1ccc(S(=O)(=O)N2CCCCC2)cc1NC(=O)CCOc1cc(C)ccc1C	nt	nt	nt	5.2%	0.0	?
O=C(O)c1ccccc1Nc1ccc([N+](=O)[O-])cc1	0.501µM*	11.0%	1.12µM*	46.5%	?	-7.5%
N=c1c2c(-c3ccccc3)c(-c3ccccc3)n(Cc3ccco3)c2ncn1Cc1ccco1	?	6.1%	?	25.1µM*	-13.3	15.8µM*
SMILES	MARV entry inh	Giardia FBPA inh	LASV entry inh	FMDV antiviral	HCMV inh	HCV inhibitor
Cc1noc(C)c1-c1nc(Nc2ccc(F)cc2)c2ccccc2n1	nt	-17.4%	nt	-20.7%	nt	nt
O=C(c1ccccc1)N1CCN(c2nc3ccc([N+](=O)[O-])cc3s2)CC1	nt	2.5%	nt	?	-66.6*	?
Cc1cc(C)cc(NC(=O)CSc2n[nH]c(-c3cccnc3)n2)c1	10.5%[46.1 µM]	-18.7%	-0.4%[46.1 µM]	25.7%	-3.1	6.9%
Cc1cccc(NC(=O)c2ccc(F)c(S(=O)(=O)N3CCC4(CC3)OCCO4)c2)c1	nt	nt	6.6%[46.1 µM]	9.3%	-6.6	?
COc1ccc(NC(=O)CN2C(=O)CSc3ccc(S(=O)(=O)N(C)C)cc32)cc1Cl	nt	nt	0.6%[46.1 µM]	-6.9%	-23.1	nt
CCCOc1ccc(N2C(=O)C[C@@H](N(Cc3ccc(S(N)(=O)=O)cc3)C(=O)CC)C2=O)cc1	2.6%	nt	nt	nt	nt	nt
COc1ccc2nc3oc(C(=O)N4CCN(c5cc(C)ccc5C)CC4)cc3cc2c1	18.2%[46.1 µM]	nt	?	-4.0%	49.5	nt
COc1ccccc1N1CCN(C(=O)c2sc3nc(-c4ccccc4)cn3c2C)CC1	?	-1.4%	-3.2%	nt	-12.8	11.2µM*!
Cc1cccc(N2CCN(S(=O)(=O)c3cc(C(=O)Nc4ccc(Oc5ccccc5)cc4)ccc3F)CC2C)c1 (centres undefined)	nt	nt	?	?	-64.0*	nt
Cc1ccc2nc(SCC(=O)Nc3cc(C(F)(F)F)ccc3N3CCOCC3)[nH]c2c1	?	1.9%	?	?	-88.8*	?
C[C@H]1CN(C(=O)OC(C)(C)C)CCN1c1ccc(N2CC[C@@H](O)C2)c(C#N)c1	nt	nt	nt	nt	33.7	nt
CC1(C)CC(=O)c2cc(C(=O)Nc3ccc(Cl)cc3)c(=O)[nH]c2C1	?	nt	6.9%[46.1 µM]	76.9%	57.0	nt
CCOC(=O)N[C@@H](Cc1cccnc1)C(=O)N1CCC[C@H]1C(=O)NCCc1ccccc1Cl	nt	nt	nt	nt	-19.2	nt
COc1ccc(C(=O)C2CCCN(Cc3ccon3)C2)c(OC)c1 (centres undefined)	-16.0%[46.1 µM]	-2.8%	0.1%[46.1 µM]	-10.7%	-1.2	-5.9%
O=C(OCc1cc(=O)n2nc(C3CC3)sc2n1)c1ccc(NC(=O)c2ccccc2F)cc1	nt	nt	-1.6%[46.1 µM]	-27.0%	-18.7	nt
Cn1c(-c2ccccc2)cnc1NCc1cccc([N+](=O)[O-])c1	nt	?	nt	5.2%	20.0	-11.9%
COc1ccccc1N1CCN(S(=O)(=O)c2cc(C(=O)Nc3ccc(Oc4ccccc4)cc3)ccc2F)CC1	nt	nt	?	?	-67.1*	nt
O=C(O)CN1C(=O)/C(=C\c2cccc(OCc3ccc(F)cc3)c2)SC1=S	-3.4%[46.1 µM]	21.3%	16.0%[46.1 µM]	6.4%	-11.5	16.8%
COc1ccc2c(c1)[C@@H](NC(=O)OCc1ccccc1)[C@H](C)[C@@H](c1ccccc1)N2	nt	nt	nt	nt	12.6	nt
Cc1ccc(CC(=O)Nc2nccs2)cc1	nt	1.3%	nt	15.5%	-66.8*	4.4%
Cc1ccccc1OCC(=O)Nc1cccc(C(=O)OCc2cc(=O)n3c(C)csc3n2)c1	nt	nt	13.8%[46.1 µM]	-22.6%	-89.3*	nt
COc1ccc(CNC(=O)C(C)n2c(=O)cc(C)c3c(C)nn(-c4ccccc4)c32)cc1 (centres undefined)	nt	nt	6.7%[46.1 µM]	0.7%	5.9	nt
CC(C)c1ccc(/C=C/C(=O)NC(=S)Nc2ccc(CN3CCOCC3)cc2)cc1	?	1.1%	?	20µM*	?	?

Screening results from PubChem.
